Results from PubChem BioAssay AID1159580 (chemical genetic matrix, 2015).
The campaign covered roughly 5,500 compounds. About 2,000 (36%) were called active. Not shown: some 18% with an inconclusive outcome. No stated cut-off is given here; in the data, active means normalized growth mostly below about 0.91 (no sharp cut-off); inconclusive means no clear call, values can overlap the other calls; inactive means mostly above about 0.92. The list shows a part of the results.

Assay: chemical genetic growth profiling, strain panel (AID 1159580);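 further: tested at 20 µM; growth read once vehicle control cultures reached saturation at 30 °C; 1 = growth at the plate median or of vehicle wells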
Details: S. cerevisiae deletion strains, growth OD

Measured: normalized growth

C=C1C2CC[C@@]3(C)[C@H](c4ccoc4)OC(=O)C[C@]13O[C@H]1CC(=O)C(C)(C)C(CC(=O)OC)[C@@]21C (some centres not stated)
inactive: locus YAL021C, strain ccr4, stronger effect = lower value 1.01 | locus YAL026C, strain drs2, stronger effect = lower value 0.981 | locus YAL030W, strain snc1, stronger effect = lower value 0.983 | locus YBL061C, strain skt5, stronger effect = lower value 0.981 | locus YBR009C, strain hhf1, stronger effect = lower value 0.995 | locus YBR021W, strain FUR4, stronger effect = lower value 1 | locus YBR023C, strain chs3, stronger effect = lower value 0.977 | locus YBR171W, strain sec66, stronger effect = lower value 0.953 | locus YBR229C, strain ROT2, stronger effect = lower value 0.989 | locus YBR231C, strain swc5, stronger effect = lower value 0.983 | locus YBR279W, strain paf1, stronger effect = lower value 0.979 | locus YCL011C, strain gbp2, stronger effect = lower value 0.962 | locus YCL016C, strain dcc1, stronger effect = lower value 1.01 | locus YCL029C, strain bik1, stronger effect = lower value 0.992 | locus YCL061C, strain MRC1, stronger effect = lower value 0.987 | locus YCL069W, strain vba3, stronger effect = lower value 0.964 | locus YCR088W, strain abp1, stronger effect = lower value 0.964 | locus YDL005C, strain med2, stronger effect = lower value 0.969 | locus YDL035C, strain GPR1, stronger effect = lower value 0.984 | locus YDL040C, strain nat1, stronger effect = lower value 0.966 | locus YDL074C, strain BRE1, stronger effect = lower value 1.01 | locus YDL101C, strain DUN1, stronger effect = lower value 1 | locus YDL185W, strain tfp1, stronger effect = lower value 1.01 | locus YDL192W, strain arf1, stronger effect = lower value 0.988 | locus YDR001C, strain nth1, stronger effect = lower value 0.976 | locus YDR069C, strain doa4, stronger effect = lower value 0.975 | locus YDR101C, strain arx1, stronger effect = lower value 0.986 | locus YDR137W, strain rgp1, stronger effect = lower value 0.922 | locus YDR159W, strain sac3, stronger effect = lower value 0.948 | locus YDR162C, strain NBP2, stronger effect = lower value 0.962 | locus YDR195W, strain ref2 0.978 | locus YDR297W, strain sur2, stronger effect = lower value 0.983 | locus YDR318W, strain mcm21, stronger effect = lower value 0.998 | locus YDR334W, strain swr1, stronger effect = lower value 0.966 | locus YDR335W, strain msn5, stronger effect = lower value 0.972 | locus YDR388W, stronger effect = lower value 1.02 | locus YDR392W, strain spt3, stronger effect = lower value 0.958 | locus YDR502C, strain sam2, stronger effect = lower value 1.01 | locus YEL003W, strain gim4, stronger effect = lower value 0.979 | locus YEL037C, strain rad23, stronger effect = lower value 0.97 | locus YEL061C, strain CIN8 (second series), stronger effect = lower value 0.966 | locus YER015W, strain faa2, stronger effect = lower value 0.987 | locus YER016W, strain bim1, stronger effect = lower value 0.975 | locus YER110C, stronger effect = lower value 1.01 | locus YER111C, strain swi4, stronger effect = lower value 0.978 | locus YER155C, strain BEM2 (second series), stronger effect = lower value 0.991 | locus YER155C, strain BEM2, stronger effect = lower value 1.01 | locus YER167W, strain BCK2, stronger effect = lower value 0.984 | locus YFR010W, strain ubp6, stronger effect = lower value 0.963 | locus YGL078C, strain dbp3, stronger effect = lower value 1.02 | locus YGL086W, strain mad1, stronger effect = lower value 1 | locus YGL167C, strain pmr1, stronger effect = lower value 0.97 | locus YGL173C, strain kem1, stronger effect = lower value 0.969 | locus YGL227W, strain vid30, stronger effect = lower value 0.973 | locus YGL240W, strain doc1, stronger effect = lower value 0.974 | locus YGL248W, strain PDE1, stronger effect = lower value 0.998 | locus YGL253W, strain hxk2, stronger effect = lower value 0.952 | locus YGR135W, strain pre9, stronger effect = lower value 1.03 | locus YGR252W, strain gcn5, stronger effect = lower value 1.01 | locus YHR013C, strain ard1, stronger effect = lower value 0.974 | locus YHR027C, strain rpn1, stronger effect = lower value 0.985 | locus YHR030C, strain SLT2, stronger effect = lower value 0.996 | locus YHR079C, strain IRE1 (second series), stronger effect = lower value 0.998 | locus YHR094C, strain hxt1, stronger effect = lower value 1.01 | locus YHR129C, strain ARP1, stronger effect = lower value 1.01 | locus YHR142W, strain chs7, stronger effect = lower value 0.969 | locus YHR200W, strain rpn10, stronger effect = lower value 1.01 | locus YIL066C, strain RNR3, stronger effect = lower value 0.989 | locus YIL073C, strain SPO22, stronger effect = lower value 1.04 | locus YIL125W, strain kgd1, stronger effect = lower value 1 | locus YIR030C, strain dcg1, stronger effect = lower value 1 | locus YJL092W, strain hpr5, stronger effect = lower value 0.967 | locus YJL095W, strain BCK1 (second series), stronger effect = lower value 0.991 | locus YJL095W, strain BCK1, stronger effect = lower value 1.03 | locus YJL115W, strain asf1, stronger effect = lower value 0.973 | locus YJL129C, strain trk1, stronger effect = lower value 0.961 | locus YJL134W, strain LCB3, stronger effect = lower value 1.01 | locus YJL154C, strain vps35, stronger effect = lower value 0.973 | locus YJL164C, strain tpk1, stronger effect = lower value 1 | locus YJL166W, strain qcr8, stronger effect = lower value 0.977 | locus YJL168C, strain set2, stronger effect = lower value 0.998 | locus YJL187C, strain SWE1 (second series), stronger effect = lower value 1.01 | locus YJL187C, strain SWE1, stronger effect = lower value 0.974 | locus YKL009W, strain mrt4, stronger effect = lower value 0.968 | locus YKL068W, stronger effect = lower value 1 | locus YKL085W, strain MDH1 (second series), stronger effect = lower value 0.989 | locus YKL085W, strain MDH1, stronger effect = lower value 0.989 | locus YKL160W, strain elf1, stronger effect = lower value 1.01 | locus YKR001C, strain vps1, stronger effect = lower value 1 | locus YKR026C, strain gcn3, stronger effect = lower value 0.979 | locus YKR091W, strain srl3, stronger effect = lower value 0.986 | locus YLL001W, strain dnm1, stronger effect = lower value 1.01 | locus YLL026W, stronger effect = lower value 0.981 | locus YLL041C, strain sdh2, stronger effect = lower value 0.974 | locus YLR027C, strain aat2, stronger effect = lower value 0.996 | locus YLR039C, strain RIC1, stronger effect = lower value 0.794 | locus YLR058C, strain SHM2, stronger effect = lower value 1 | locus YLR102C, strain apc9, stronger effect = lower value 1 | locus YLR221C, strain rsa3, stronger effect = lower value 0.957 | locus YLR258W, strain gsy2, stronger effect = lower value 0.975 | locus YLR262C, strain YPT6 (second series), stronger effect = lower value 0.923 | locus YLR262C, strain YPT6, stronger effect = lower value 0.701 | locus YLR268W, strain sec22, stronger effect = lower value 0.984 | locus YLR320W, strain mms22, stronger effect = lower value 0.964 | locus YLR342W, strain FKS1 (second series), stronger effect = lower value 1 | locus YLR342W, strain FKS1, stronger effect = lower value 0.993 | locus YLR357W, strain rsc2, stronger effect = lower value 0.991 | locus YLR370C, strain arc18, stronger effect = lower value 0.955 | locus YLR371W, strain rom2, stronger effect = lower value 1.01 | locus YLR384C, strain iki3, stronger effect = lower value 0.964 | locus YLR418C, strain cdc73, stronger effect = lower value 1.01 | locus YML016C, strain PPZ1, stronger effect = lower value 0.995 | locus YML032C, strain rad52, stronger effect = lower value 1.02 | locus YML120C, strain ndi1, stronger effect = lower value 0.973 | locus YML124C, strain tub3, stronger effect = lower value 1.01 | locus YMR058W, strain fet3, stronger effect = lower value 0.983 | locus YMR078C, strain ctf18, stronger effect = lower value 1.01 | locus YMR125W, strain sto1, stronger effect = lower value 0.98 | locus YMR129W, stronger effect = lower value 0.985 | locus YMR205C, strain PFK2, stronger effect = lower value 1.03 | locus YMR223W, strain ubp8, stronger effect = lower value 1 | locus YMR231W, strain pep5, stronger effect = lower value 0.943 | locus YMR307W, strain GAS1, stronger effect = lower value 0.998 | locus YNL067W, strain RPL9B, stronger effect = lower value 1.02 | locus YNL071W, strain lat1, stronger effect = lower value 0.982 | locus YNL128W, strain TEP1, stronger effect = lower value 0.996 | locus YNL209W, strain ssb2, stronger effect = lower value 0.978 | locus YNL233W, strain BNI4, stronger effect = lower value 0.969 | locus YNL248C, strain rpa49, stronger effect = lower value 0.986 | locus YNL250W, strain rad50, stronger effect = lower value 1.02 | locus YNL271C, strain bni1, stronger effect = lower value 1 | locus YNL298W, strain CLA4, stronger effect = lower value 1.01 | locus YNL307C, strain MCK1, stronger effect = lower value 1.01 | locus YNL322C, strain KRE1 (second series), stronger effect = lower value 0.967 | locus YNR049C, strain mso1, stronger effect = lower value 0.982 | locus YNR052C, strain pop2, stronger effect = lower value 1.01 | locus YOL012C, strain htz1 0.839 | locus YOL147C, strain pex11, stronger effect = lower value 1.01 | locus YOR001W, strain rrp6, stronger effect = lower value 0.944 | locus YOR061W, strain CKA2, stronger effect = lower value 0.993 | locus YOR069W, strain VPS5, stronger effect = lower value 1 | locus YOR070C, strain gyp1, stronger effect = lower value 1.01 | locus YOR080W, strain dia2, stronger effect = lower value 0.957 | locus YOR083W, strain WHI5, stronger effect = lower value 1.01 | locus YOR106W, strain vam3, stronger effect = lower value 0.982 | locus YOR136W, strain idh2, stronger effect = lower value 1 | locus YOR144C, strain elg1, stronger effect = lower value 1.01 | locus YOR184W, strain ser1, stronger effect = lower value 0.985 | locus YOR265W, strain rbl2, stronger effect = lower value 1 | locus YOR270C, strain vph1, stronger effect = lower value 0.957 | locus YOR290C, strain snf2, stronger effect = lower value 0.97 | locus YOR316C, strain cot1, stronger effect = lower value 1 | locus YPL051W, strain arl3, stronger effect = lower value 0.995 | locus YPL078C, strain atp4, stronger effect = lower value 1.01 | locus YPL106C, strain sse1, stronger effect = lower value 0.978 | locus YPL240C, strain hsp82, stronger effect = lower value 0.965 | locus YPL241C, strain CIN2, stronger effect = lower value 0.998 | locus YPR119W, strain clb2, stronger effect = lower value 1.01 | locus YPR141C, strain kar3, stronger effect = lower value 0.997 | locus YPR163C, strain tif3, stronger effect = lower value 1.01 | locus YPR167C, strain met16, stronger effect = lower value 1 | strain wtn01, stronger effect = lower value 0.987
